Shown is part of a subset that was picked to be rich in hits.
TTR transcr act: activators of transthyretin transcription. SH-SY5Y TTR promoter Gaussia luciferase, luminescence; 100% = recombinant luciferase protein wells. activation, % at 16.7 µM. 92,000 compounds, 1.3% hits;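 active = activation above the mean of all tested compounds plus 3 SD, cut at about 9.5% in these data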;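 also: cells exposed to compounds for one day before reading; 0% = median of all test compound wells on the plate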
* hit, by the source's call.

Results for CCCOc1ccc(-c2nc(CSCC(=O)NC3CC3)c(C)o2)cc1 ?
TTR transcr act: -0.6

How did CC1CN(C(=O)c2ccccc2OCc2ccccc2Cl)CC(C)O1 (centres undefined) do in these assays?
TTR transcr act: -1.0

How did COc1ccc(C(C)=O)cc1COC(=O)c1ccc(OCc2c(C)noc2C)cc1 do in these assays?
TTR transcr act: 1.3

Results for COC[C@@H]1CCCN1c1ccc2c(c1)O[C@@H]1CCN(C1)S2(=O)=O ?
TTR transcr act: 0.9

Results for O=C(c1ccoc1)N1CCCC(N2CCN(c3cccc(C(F)(F)F)c3)CC2)C1 (centres undefined) ?
TTR transcr act: -0.1

How did O=C(NC1CCCCN(Cc2ccc(Cl)cc2)C1=O)c1cccs1 (centres undefined) do in these assays?
TTR transcr act: 0.8

What do the screens show for `O=C(NCc1ccccc1Cl)O[C@H]1CC[C@@]23CCCN2C(=O)CCC[C@H]3C1`?
TTR transcr act: -0.1

How did COc1ccc(CN(CC2CCC(C(=O)O)CC2)C(=S)Nc2ccc(C)c(Cl)c2)cc1 (centres undefined) do in these assays?
TTR transcr act: 0.1

What do the screens show for `COc1ccccc1NC(=O)CCC(=O)Nc1ccccc1OC`?
TTR transcr act: 9.9*

How did Nc1nnc(CSCc2ccccc2Cl)s1 do in these assays?
TTR transcr act: -0.2

How did CCC[C@H]1[C@@H](OC(=O)N2CCCC2)CC[C@@]23CCCN2C(=O)CCC[C@@H]13 do in these assays?
TTR transcr act: -1.1

What do the screens show for `COc1ccc(CNC(=O)CN(Cc2ccc(Cl)cc2)S(=O)(=O)c2ccccc2)cc1`?
TTR transcr act: 1.2

Results for O=C(CSc1nnc(Cc2ccccc2)n1-c1cccc(Cl)c1)N1CCOCC1 ?
TTR transcr act: 21.6*

What do the screens show for `COc1cc2c(=O)n(CC3CCCO3)c(=O)n(CC(=O)Nc3ccc(F)cc3F)c2cc1OC` (centres undefined)?
TTR transcr act: 0.4

What do the screens show for `O=C(NCc1csc2ccccc12)Nc1cc(Cl)cc(Cl)c1`?
TTR transcr act: 1.4

Results for COc1ccc(CCN2C(=O)CCC2(C)c2nnnn2Cc2ccccc2)cc1OC (centres undefined) ?
TTR transcr act: -1.9

Results for CC(=O)NC(Cc1ccccc1)P(=O)(O)O (centres undefined) ?
TTR transcr act: -1.5

What do the screens show for `CC(C)CC(c1nnnn1Cc1ccccc1)N1CCC(C(N)=O)CC1` (centres undefined)?
TTR transcr act: 17.8*

Results for O=C(COc1ccc(Br)cc1)Nc1ccc(S(=O)(=O)Nc2ccccn2)cc1 ?
TTR transcr act: -1.1

Results for COc1ccc(CNC(=O)C2(CC3CC(c4ccccc4)=NO3)CCN(C(=O)CCCCCBr)CC2)cc1 (centres undefined) ?
TTR transcr act: 1.2

What do the screens show for `O=C(NC1CC[C@@]23CCCN2C(=O)CCC[C@H]3C1)c1ccccc1` (some centres undefined)?
TTR transcr act: -0.1

What do the screens show for `CCC[C@H]1[C@@H](OC(=O)NCc2ccc(OC)cc2)CC[C@@]23CCCN2C(=O)CCC[C@@H]13`?
TTR transcr act: 3.8

What do the screens show for `O=C(NCc1nc2ccccc2[nH]1)C1=C[C@H](C2CCCCC2)C[C@H](OCCCCO)O1`?
TTR transcr act: 3.1

What do the screens show for `OC(C#CCN1CCCC1)c1ccccc1` (centres undefined)?
TTR transcr act: -0.9

How did COc1cccc(C2c3c(ncn(-c4ccccc4)c3=N)Oc3ccc4ccccc4c32)c1 (centres undefined) do in these assays?
TTR transcr act: -0.1

What do the screens show for `O=C(COc1ccc(-n2cnnn2)cc1)Nc1ccc(F)cc1`?
TTR transcr act: 6.0

Results for Cc1ccc2c(N)c(C#N)sc2n1 ?
TTR transcr act: 27.4*

How did O=C(C1CCN(c2nnnn2-c2ccccc2)CC1)N1CCN(c2ccccc2)CC1 do in these assays?
TTR transcr act: -1.5

What do the screens show for `O=C(Nc1ccc(F)cc1)OCc1cn(Cc2cccc(F)c2)nn1`?
TTR transcr act: 0.0

Results for Cc1cccc(C)c1NC(=O)c1ccc(OCc2c(C)noc2C)cc1 ?
TTR transcr act: -1.1

What do the screens show for `CCN1CCCCC(NC(=O)c2ccc(Cl)cc2Cl)C1=O` (centres undefined)?
TTR transcr act: -0.5

What do the screens show for `COc1cccc(NC(=O)CN(C)C(=O)c2ccc(NS(=O)(=O)c3ccc(F)cc3)cc2)c1`?
TTR transcr act: 0.5

What do the screens show for `COc1ccc(NC(=O)c2c(C)nn(-c3ccccc3)c2Cl)cc1`?
TTR transcr act: 1.0

Results for NNS(=O)(=O)c1ccc(Cc2ncc(C(F)(F)F)cc2Cl)s1 ?
TTR transcr act: 3.2

Results for COC(=O)c1[nH]c2cc(OC)ccc2c1NC(=O)CCN1CCN(c2cccc(C)c2C)CC1 ?
TTR transcr act: 22*

How did C[C@H](NC(=O)[C@H]1N2C(=O)c3ccccc3C2SC1(C)C)C(=O)N1CCC[C@H]1C(=O)O (some centres undefined) do in these assays?
TTR transcr act: 58.0*

How did CCC[C@H]1[C@@H](OC(=O)NCc2ccc(C(F)(F)F)cc2)CC[C@@]23CCCN2C(=O)CCC[C@@H]13 do in these assays?
TTR transcr act: -1.2

Results for C=CCN1C(=O)[C@H](CC(=O)NCC2CCCCC2)[C@@]2(C(=O)OCC)CCCC=C12 ?
TTR transcr act: -0.5

Results for O=C1c2ccccc2C(=O)N1CC#CCN1CCN(C(c2ccccc2)c2ccccc2)CC1 ?
TTR transcr act: 11.1*

Results for COC(=O)[C@]12CCCCC=C1N(Cc1ccc(OC)cc1)C(=O)[C@@H]2CC(=O)NCc1ccc(OC)c(OC)c1 ?
TTR transcr act: -2.2

How did N#Cc1ccccc1S(=O)(=O)N1CCN(c2nc(-c3cccs3)nc3ccccc23)CC1 do in these assays?
TTR transcr act: 0.6

What do the screens show for `COC(=O)[C@]12C[C@H](CC(=O)NCc3cccc4ccccc34)C(=O)N(Cc3cccc4ccccc34)C1=C[C@H](C(C)C)O[C@@H]2C1CC1`?
TTR transcr act: -1.7

Results for COC(=O)[C@]12C[C@H](CC(=O)NCC3CCCCC3)C(=O)N(Cc3ccccc3)C1=C[C@H](COCc1ccccc1)O[C@@H]2C ?
TTR transcr act: -0.9

Results for Cc1nn(-c2ccccc2)c(Cl)c1C(=O)NCC(C)C ?
TTR transcr act: 7.9

Results for CC(C)CNS(=O)(=O)/C=C/c1ccccc1CCNC(=O)OC(C)(C)C ?
TTR transcr act: 0.9

How did COc1ccc(OC)c(NC(=O)CSCC(=O)O)c1 do in these assays?
TTR transcr act: 23.4*

What do the screens show for `CCN1C(=NCCCOC(C)C)N[C@@H](c2ccccc2)[C@H](C(=O)OC)[C@H]1C`?
TTR transcr act: 11.6*

Results for COc1ncnc2c1ncn2CCCN(C)Cc1ccco1 ?
TTR transcr act: -0.7

How did CCCN(N=Nc1cccc([N+](=O)[O-])c1)c1cccc([N+](=O)[O-])c1 do in these assays?
TTR transcr act: -1.6

What do the screens show for `Cc1sc2ncnc(Nc3ccc(N4CCOCC4)cc3)c2c1-c1ccccc1`?
TTR transcr act: -0.9

What do the screens show for `CCOC(=O)[C@@]12CCC3=C1N(CCC3)C(=O)[C@H](CC(=O)NCc1cccc(C(F)(F)F)c1)C2`?
TTR transcr act: 0.2
